Data on 40 compounds can be found in PubChem BioAssay (EPA / NIEHS).

Molecules are shown by their SMILES. Results filed as inconclusive are left out. Calls of active or inactive are those of the source. How the source made its calls: active means hit-call score of the fitted dose curve at least 0.9, where 1 is the maximum; inconclusive means response in the unintended direction; inactive means score below 0.9.

Broadly, the AC50 is the midpoint of the concentration-response curve, whichever way the signal moves.

This assay can be described thus: ACEA_AR_agonist_AUC_viability: ACEA Biosciences xCELLigence Real-Time Cell Analysis on Androgen Receptor Agonism for Viability (AID 2283775). The protocol:
ACEA_AR_agonist is a cell-based, single-readout assay that uses 22Rv1, a human prostate cancer cell line, with measurements taken at 80 hours after chemical dosing in a 384-well plate, although TO5 and TO6 (mc0.srcf) used a 96-well plate. Differences in plate size can be ignored given data normalization.ACEA_AR_80hr is one of two assay component(s) measured or calculated from the ACEA_AR assay. It is designed to make measurements of real-time cell-growth kinetics, a form of growth reporter, as detected with electrical impedance signals by Real-Time Cell Electrode Sensor (RT-CES) technology.Data from the assay component ACEA_AR_AUC_viability was analyzed in the positive analysis fitting direction relative to DMSO as the negative control and baseline of activity. Using a type of growth reporter, loss-of-signal activity can be used to understand changes in the viability. Furthermore, this assay endpoint can be referred to as a secondary readout, because this assay has produced multiple assay endpoints where this one serves a viability function. To generalize the intended target to other relatable targets, this assay endpoint is annotated to the cell cycle intended target family, where the subfamily is cytotoxicity.
The xCELLigence system Multi-E-Plate stations were used to measure the time-dependent response to chemicals. Each compound was tested in an eight-point, 1:4 serial dilution series starting at a maximum final concentration of 100 uM. A maximum starting concentration of 0.5% DMSO was present in the 100 uM chemical samples and was diluted along with the test article dilution series. The screen was performed in biological duplicate using two separate, 96-well, E-Plates 96 for each dilution series (n = 2). Positive controls (MG132 and testosterone) and a negative control (assay media) were tested in quadruplicate on each testing plate. Then, 0.5% and 0.125% DMSO were tested in duplicates in each plate to serve as solvent controls for the 2 highest concentrations of testing compounds: 100 uM and 25 uM. Reference compounds were tested with 8 concentrations with 1:5 serial dilutions. All screening was carried out by ACEA Biosciences, Inc. (San Diego, CA). 22Rv1 cells purchased from ATCC were maintained in media supplemented with 10% fetal bovine serum (FBS). Before screening, 22Rv1 cells were preconditioned in assay medium. Cells were then detached and seeded in E-Plates 96 in assay medium. After overnight monitoring of growth once every hour, compounds were added to […] cells and remained in the medium until the end of the experiment. Cellular responses were then recorded once every 5 min for the first 5 h, and once every hour for an additional 100 h.
For `CC(C)CCCCCCCOC(=O)c1ccc(C(=O)OCCCCCCCC(C)C)c(C(=O)OCCCCCCCC(C)C)c1`, the call was inactive.
The same measure, in the same setting: to `CCN(CC)c1ccc(C(=C2C=CC(=[N+](CC)CC)C=C2)c2ccc(S(=O)(=O)O)cc2S(=O)(=O)[O-])cc1` belongs “inactive”.
For the compound `CCN(CC)c1ccc2c(-c3ccccc3C(=O)O)c3ccc(=[N+](CC)CC)cc-3oc2c1`, the AC50 is 9.44 µM (active).
As to `O=C1C(c2[nH]c3ccc(S(=O)(=O)O)cc3c2O)=Nc2ccc(S(=O)(=O)O)cc21`, the result was inactive.
In the case of `CC(=O)C=CC1=C(C)CCCC1(C)C`, the compound was called inactive.
As for `CCCCCC(CO)CCC` (stereo not given), the call was inactive.
Turning to `Cc1ccc(C(C)C)cc1O`, the outcome was inactive.
On to `OCCOCCOCCOCCO`, for which the call was inactive.
For the compound `CC(C)(C)C(=O)c1ccccc1`, the compound was called inactive.
Turning to `CCCOCC(C)O` (stereo not given), the compound was called inactive.
Regarding `NC(=O)NC1NC(=O)NC1=O` (stereo not given), the compound was classed as inactive.
As for `Cc1ccc(S)cc1`, the compound was classed as inactive.
With `CCC/C=C/C=O`, the outcome was inactive.
Take `CSc1nc(NC2CC2)nc(NC(C)(C)C)n1`: the call was inactive.
On to `c1ccc(CCCc2ccccn2)cc1`, for which the result was inactive.
In the case of `CC1=CC(=O)NS(=O)(=O)O1`, the compound was classed as inactive.
The same measure, in the same setting: as for `CCCCCCCCCCN`, the entry is “inactive”.
For the compound `O=Nc1ccc(Nc2ccccc2)cc1`, the call was inactive.
`CCCCC[Si](OCC)(OCC)OCC`: the result was inactive.
Still for that read-out and setting: as for `CCCCCCCCCCCCCCCC(=O)OC[C@H](O)[C@H]1OC(=O)C(O)=C1O`, the entry is “inactive”.
Regarding `CCN(CC)CCOC(=O)c1ccc(N)cc1`, the half-maximal activity concentration (AC50) was 20.5 µM (active).
For the compound `COc1cc(C(C)(C)C)c(O)c(C(C)(C)C)c1`, the call was inactive.
For the compound `C=C(C)C(=O)O`, the compound was called inactive.
In the case of `O=C(O)Cc1cccc2ccccc12`, the outcome was inactive.
`CCCCCCCCCCCCN`: the outcome was inactive.
On to `CC(=O)OCCC(C)CC(C)(C)C` (stereo not given), for which the outcome was inactive.
Take `CCCCCCCCC`: the result was inactive.
Turning to `CCCC/C=C\CCCCCCCCCC=O`, the call was inactive.
As to `OCCN1CCNCC1`, the result was inactive.
On the same count and under the same terms, to `C=CC(C)(O)CCC=C(C)CCC=C(C)C` (stereo not given) belongs “inactive”.
The same measure, in the same setting: as for `CCCCCCCCCCCCCCCCCC(=O)OCC(CC)CCCC` (stereo not given), the entry is “inactive”.
`C=O`: the compound was classed as inactive.
On to `CCCCc1ccc(N)cc1`, for which the compound was called inactive.
Take `COc1c(Cl)c(Cl)c(Cl)c(Cl)c1Cl`: the outcome was inactive.
As for `CC(C)=CCCC(C)CC=O` (stereo not given), the outcome was inactive.
On the same count and under the same terms, to `NCCCN1CCOCC1` belongs “inactive”; to `CCCCCCCCC=O`, “inactive”; to `c1ccc2[nH]ccc2c1`, “inactive”.
Consider `COc1ccc(O)cc1`, for which the call was inactive.
On to `CC1(C)C(=O)N(Br)C(=O)N1Cl`, for which the compound was called inactive.
